Results: the supplement of paper PMC10338343
± gives the standard deviation.

Each sequence was assayed on EfPiwi piRISC loaded with piRNA #1 (26 nt) (assay: pre-steady-state target cleavage rate (min^-1); auxiliary factor: 500 nM Ephydatia muelleri Gtsf1; guide: piRNA #1 5'p-UGAGGUAGUAGGUUGUAUAGUAUCCA; MIWI and MILI are mouse PIWI proteins and EfPiwi is from a freshwater sponge; tags in brackets are library labels; higher = faster piRNA-guided slicing of the target).
Procedure: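 Cleave-'n-Seq: a library of target RNAs (target site in constant flanks) at […] was incubated with 1 nM active freshwater sponge Ephydatia fluviatilis Piwi piRISC (synthetic 5'-monophosphorylated piRNA guide) with or without 500 nM EmGtsf1 at 33 °C for 1 min to 16 h. Uncleaved targets were sequenced and the pooled three trials fitted to a burst-and-steady-state model to give the pre-steady-state cleavage rate (min^-1). Sequence is the target site only. Fits with R² ≤ 0 are excluded.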

Sequence	pre-steady-state target cleavage rate
GGAGACCUUACUAUACAACCUACUACCCUCA	0.00416 ± 0.0023
GGAGACCUAACUAAACAACCUACUACCUCA	0.00631 ± 0.0031
GGAGACGAUACUAUACAACCUACUUCCUGA	0.00342 ± 0.002
GGAGACCAUACUAUACAACGUACUUCCUCA	0.00544 ± 0.0032
GGAGUGGUAUCUAUACAACCUACUACCUCA	0.0613 ± 0.023
GGAGACCUAACUAUACAUCCUACUACCUGA	0.00344 ± 0.0029
GGAGACCAUACUAUACAACCUGCUACCUCA	0.0759 ± 0.029
GGAGACGAUACUAUACAACCUACCUACCUCA	0.00485 ± 0.002
GGAGACGAACUAUACAACCUACUACCUCA	0.0112 ± 0.0057
GGAGAGGUUACUAAACAACCUACUACCUCA	0.00353 ± 0.0034
GGAGACCAUACUAUCCAACCUACUACCUCA	0.00636 ± 0.0033
GGAGACCUAACUAUACAACCUUCUACCUGA	0.00465 ± 0.0036
GGAGACGAUAGAAUACAACCUACUACCUCA	0.00812 ± 0.0043
GGAGAGGAUACUAUACAACCUUCUACCUCA	0.00778 ± 0.0039
GGAGAGGAUACUGUACAACCUACUACCUCA	0.0789 ± 0.029
GGAGAGGAUACUAUACAAGCUACUACGUCA	0.00403 ± 0.0018
GGAGUGGAUACUAUACUACCUACUAGCUCA	0.0027 ± 0.0021
GGAGAGGAUACUAAACAACGUACUACCUCA	0.00367 ± 0.002
GGAGUGGAUACUAUACAACCUACUACCAUCA	0.00588 ± 0.0026
GGAGACCUAACUAUACAACCUACUAUCUCA	0.0057 ± 0.003

Sequence	pre-steady-state target cleavage rate
GGAGACCAUACUAUACAACCUAGAUCCUCA	0.00423 ± 0.0039
GGAGACCUUACUAUACAACCCUACUACCUCA	0.00411 ± 0.0037
GGAGACCUAACUAUACAACCUAGUACCUCA	0.00385 ± 0.0021
GGAGACGAUACUAUACAACCUACAAGCUCA	0.00381 ± 0.0023
GGAGUGGAUACUAUACGAACCUACUACCUCA	0.00789 ± 0.0039
GGAGACCAUAGUAUACAACCUACUACGUCA	0.00463 ± 0.0028
GGAGUGCAUACUAUUCAACCUACUACCUCA	0.00471 ± 0.0042
GGAGACCUAUGAUAUGUACCAACUACCACA	< 0.0001
GGAGUGGAUACUAUACAACCUACUAGGAGA [g6:g26:cont:t1A]	0.00291 ± 0.0023
GGAGACCUAACUAUACAACCUACUACGUCA	0.00274 ± 0.0023
GGAGUGGAAACUAUACAACCUACUACCUCA	0.0504 ± 0.018
GGAGACCUUACUAUACAACCUACUACCUA	0.0485 ± 0.018
GGAGACCUAACUAUCCAACCUACUACCUCA	0.00727 ± 0.004
GGAGACGAUACUAUACAACCUCACUACCUCA	0.0049 ± 0.0024
GGAGUGGAUACUAGACAACCUACUACCUCA	0.226 ± 0.081
GGAGACGAUACUAUACAACUACUACCUCA	0.00742 ± 0.0033
GGAGUGGAUACUAUACAACGUACUACCACA	0.00371 ± 0.00099
GGAGACGAUACUAUACAACCUUCUACCUGA	0.0056 ± 0.0024
GGAGAGGAUACUAUACAACCUACUUGGUCA	0.00425 ± 0.0034
GGAGACGAUACUAUAGAACCUACUUCCUCA	0.00251 ± 0.0022
